In all, about 56,000 compounds went through this assay and about 320 (0.57%) were called active.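 How the source made its calls: active means activation above a cutoff set at the mean activation of all tested compounds plus 3 SD (cut at about 54% in these data); inactive means the rest, inconclusive results apart.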 The full list was thinned out, with actives kept by preference.

The assay deals with Sphingosine 1-phosphate receptor 1 (Homo sapiens) (UniProt P21453). Briefly: S1P1 agonists and agonism potentiators, primary screen, cell-based, primary and confirmation screens, CRE-bla reporter (AID 449).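 Further: forskolin at 4 µM as EC80 and the EC20 agonist is SEW2871; 100% = SEW2871 at its EC100 plus forskolin at EC80.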 The settings on record: S1P1 CRE-bla cells, forskolin, beta-lactamase FRET, potentiator mode, at 9.5 µM, stronger effect = higher value, 100% = saturating reference agonist, 0% = basal, S1P1 agonist co-added at EC20, 2 nM.

Setting [1] is: measured here: confirmation screen, triplicate average.

Sphingosine 1-phosphate receptor 1 (Homo sapiens), sequence (P21453 whole entry, looked up): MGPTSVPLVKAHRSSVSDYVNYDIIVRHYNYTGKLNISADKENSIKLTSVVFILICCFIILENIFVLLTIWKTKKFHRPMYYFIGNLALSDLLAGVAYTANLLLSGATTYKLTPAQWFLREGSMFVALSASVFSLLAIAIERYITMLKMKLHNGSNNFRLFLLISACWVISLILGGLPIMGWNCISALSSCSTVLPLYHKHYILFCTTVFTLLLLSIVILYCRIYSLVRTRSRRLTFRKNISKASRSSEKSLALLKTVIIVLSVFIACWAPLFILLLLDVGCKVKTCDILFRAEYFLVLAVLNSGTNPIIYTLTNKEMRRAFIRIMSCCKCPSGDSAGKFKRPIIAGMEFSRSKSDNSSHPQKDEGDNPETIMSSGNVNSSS

On to `CCCOC(=O)CC1C(=O)NCCN1Cc1ccc(F)cc1` (configuration not stated), for which the activation is -20.1% (inactive).
Take `CCN(Cc1cc2cc(C)ccc2[nH]c1=O)S(=O)(=O)c1ccccc1`: the activation was 26.9% (inactive).
On the same count and under the same terms, next, `Cc1ccc(Cn2c(NC(=O)c3ccco3)nc3ccccc32)cc1`: -7.4% (inactive); `CCn1c(SCCC(C)C)nnc1-c1c[nH]c2ccccc12`: 33% (inactive).
In the case of `CCSC1(SCC)N=C(N)C2(C#N)C(c3ccccc3)NC(C)=CC12C#N` (configuration not stated), the activation was 2.3% (inactive).
Consider `COC(=O)c1c(-c2ccc(C)cc2)csc1N`, for which the activation is 23% (inactive).
Consider `CCOC(=O)C1CCCN(C(=O)Cn2ncc3c(=O)oc4ccc(C)cc4c32)C1` (configuration not stated), for which the activation is -8.1% (inactive).
As to `Cc1cc(C)nc(NC(=O)Nc2ccccc2C(F)(F)F)n1`, the activation is -24.3% (inactive).
Consider `CC(C)CCNC(=O)CCNS(=O)(=O)c1ccc(Cl)cc1`, for which the activation is 12.2% (inactive).
In the case of `FC(F)(F)c1cc(-c2ccco2)nc(N2CCOCC2)n1`, the activation is -22.2% (inactive).
As for `Cc1ccc(-c2nc(CS(=O)CC(=O)N3CCN(c4ncccn4)CC3)c(C)o2)cc1` (configuration not stated), the activation is -2.4% (inactive).
For the compound `N#Cc1c2c(c(-c3ccccc3)[nH]c1=O)CCCC2`, the activation is -28.7% (inactive).
Turning to `CC1Cc2ccccc2N1C(=O)CSc1nnc(-c2ccc(S(=O)(=O)N3CCCCC3)cc2)o1` (configuration not stated), the activation was -18.5% (inactive).
Consider `Cc1ccc(S(=O)(=O)C2(S(=O)(=O)c3ccc(C)cc3)CCCC2)cc1`, for which the activation was -19.8% (inactive).
On to `CC(C)OC(=O)c1sc2nc3c(cc2c1N)C(=O)CCC3`, for which the activation is -1.6% (inactive).
Take `COc1ccc(CCNC(=O)CN2CCC(n3nnc4cc(F)ccc43)CC2)cc1OC`: the activation was -19.7% (inactive).
In the case of `CCn1c(=O)cc(O)c2ccccc21`, the activation is -26.6% (inactive).
On to `O=C1CC(c2cccc(Br)c2)C2=C(CCCC2=O)N1` (configuration not stated), for which the activation was -6.5% (inactive).
Consider `COc1ccc(OC)c2sc(NC(=O)C3COc4ccccc4O3)nc12` (configuration not stated), for which the activation was -1.3% (inactive).
Turning to `Cn1c2c(c(=O)n(C)c1=O)CN(Cc1ccco1)CN2`, the activation was -5.4% (inactive).
As to `CC(=O)N1CCN(c2cccc(C)c2C)CC1`, the activation was -9.6% (inactive).
As to `CN(CCCC(=O)Nc1nccs1)S(=O)(=O)c1ccc(Cl)cc1`, the activation was 20.6% (inactive).
`COc1ccc(C)c2sc(=NC(=O)c3ccc(C#N)cc3)n(C)c12`: the activation was -12.3% (inactive).
Still for that read-out and setting: next, `O=C(OCCO)c1cc(Cl)c(C(=O)OCCO)cc1Cl`: -15.8% (inactive); `COCCOC(=O)C1=C(C)N=c2s/c(=C\c3cccs3)c(=O)n2C1c1cccs1` (configuration not stated): 2.2% (inactive).
For the compound `O=C(CN1CCOc2ccccc21)N1CCC(Cc2ccccc2)CC1`, the activation was 6% (inactive).
With `CC(C)(C)Nc1c(N)c(=O)oc2ccccc12`, the activation is 9.1% (inactive).
Same read-out and setting: the result for `COc1ccc(N2C(=O)C3CCCN3C2c2cccc(OC)c2)cc1` (configuration not stated) reads 5.4% (inactive).
Turning to `COC(=O)c1sc(NC(=O)c2ccc(OC)cc2OC)nc1C`, the activation is 108% (active). The activation under setting [1] was found to be 94.2%.
Take `CCc1ccc(N(CC)c2ncnc3nc[nH]c23)cc1`: the activation is 56.5% (active). The activation under setting [1] worked out at 57.4%.
`Fc1ccc2[nH]c3c(N4CCSCC4)ncnc3c2c1`: the activation is 73% (active). Further, the activation under setting [1] is 103%.
As to `CCOc1cc(/C=N/n2cnnc2)c(Br)cc1O`, the activation is -9.1% (inactive).
For `CC12COC3(C(=O)Nc4ccc(Cl)cn4)CC1CCC32C` (configuration not stated), the activation is -10.8% (inactive).
As to `COc1cc(=O)[nH]c(=O)n1C(=O)Cc1ccccc1`, the activation was -7.8% (inactive).
As for `CCC(CC)c1nnc(NS(=O)(=O)Cc2ccccc2)s1`, the activation was -23.9% (inactive).
On to `COc1ccc(OC)c(CNC(=O)CCc2nc(-c3cccs3)no2)c1`, for which the activation was 9.5% (inactive).
Take `O=C(c1cccs1)N1CCN(Cc2ccc3c(c2)OCO3)CC1`: the activation was 1.7% (inactive).
As to `O=P(c1cccs1)(c1cccs1)c1cccs1`, the activation is -23.6% (inactive).
Take `COC(=O)C(C)n1cnc2c(nnn2-c2cccc(Cl)c2)c1=O` (configuration not stated): the activation was -14.1% (inactive).
In the case of `Cc1ccc(CCn2c3c(c4ccccc42)CN(C)CC3)cn1`, the activation was 6.4% (inactive).
Turning to `COc1cc(OC)cc(C(=O)Nc2ncc3c(n2)CC(C)(C)CC3=O)c1`, the activation was -4.2% (inactive).
On the same count and under the same terms, next, `O=c1c2[nH]c3ccc(Cl)cc3c2ncn1Cc1ccccn1`: -22.3% (inactive); `COCCCn1c2nc3ccccc3nc2c2c(=O)n(Cc3ccc(Cl)cc3)c(C)nc21`: 6% (inactive); `COc1ccc(OC)c(C(=O)CSc2nnc(-c3cccs3)o2)c1`: -31.3% (inactive).
As to `CCC(C(=O)Nc1ncccn1)(C(F)(F)F)C(F)(F)F`, the activation was -4.8% (inactive).
Regarding `CCCOc1ccc(-c2nc(N)n[nH]2)cc1`, the activation was 5.2% (inactive).
As for `CC(C)Oc1ccc(C(=O)Nc2cc(=O)n(C)c(=O)n2C)cc1`, the activation is -4.5% (inactive).
For `COc1ccc(-c2nnc(SCC(=O)c3cccs3)o2)c(OC)c1`, the activation is 8.5% (inactive).
Regarding `O=C(c1cccc(C(=O)N2CCN(c3ccc(F)cc3)CC2)c1)N1CCN(c2ccc(F)cc2)CC1`, the activation was 46% (inactive).
As for `COc1ccc(C2C(C#N)=C(N)Oc3cc(N)ccc32)cc1OC` (configuration not stated), the activation was -18% (inactive).
Regarding `Cc1ccc(C(c2sc3nc(C)nn3c2O)N2CCN(c3ccccc3)CC2)cc1` (configuration not stated), the activation was -6.2% (inactive).
Still for that read-out and setting: next, `O=C(c1cccs1)N1CCCC(c2nc(-c3ccc(F)cc3)no2)C1` (configuration not stated): 22.8% (inactive); `COC(=O)c1ccc2c(=O)n(CC3CCCO3)c(=S)[nH]c2c1` (configuration not stated): -12.1% (inactive).
On to `CC(=O)N1CCN(C(=O)c2cccc(S(=O)(=O)Nc3ccc(C)cc3)c2)CC1`, for which the activation is -12.2% (inactive).
Still for that read-out and setting: next, `CN1CCN(c2ccc(NC(=O)COc3ccc(Cl)cc3Cl)cc2)CC1`: -9.3% (inactive); `O=C(Cn1cnc2c(cnn2-c2ccc(F)cc2)c1=O)NCCc1ccccc1`: -3.5% (inactive); `CC(NC(=O)c1ccc(Cl)cc1)C(=O)N1CCCCC1` (configuration not stated): -2% (inactive).
For `Fc1ccc(Br)cc1/C=N/n1cnnc1`, the activation is -20% (inactive).
Same read-out and setting: next, `COc1ccc(-n2nnc3c(=O)n(CC(=O)N4CCC(Cc5ccccc5)CC4)cnc32)cc1`: 18.2% (inactive); `O=c1oc2c(CN3CCCCC3)c(O)ccc2c2c1CCCCC2`: -2.6% (inactive).
With `O=C(NCCN1C(=O)C2C3C=CC(C3)C2C1=O)Nc1ccccn1` (configuration not stated), the activation is 1.7% (inactive).
Regarding `COc1ccc(OCC(=O)OCC(=O)Nc2ccc(S(=O)(=O)N3CCCCC3)cc2)cc1`, the activation was -8.9% (inactive).
In the case of `CCc1ccccc1N(CC(=O)NCCSCc1ccco1)S(C)(=O)=O`, the activation is -204% (inactive).
With `N/C(=N\c1nc2ccccc2o1)NC(=O)C(Cc1ccccc1)N1C(=O)c2ccccc2C1=O` (configuration not stated), the activation is -12% (inactive).
As to `CN(C)/C=C1/C(=O)Nc2ccccc21`, the activation was -14.3% (inactive).
With `COc1ncnc2sc3c(c12)CCCC3`, the activation was -21.1% (inactive).
In the case of `COc1ccc(-c2noc(-c3cccc(OC)c3OC)n2)cc1OC`, the activation is 84.3% (active). For the same compound, the activation under setting [1] amounted to 77.6%.
For `CCOC(=O)C1Cn2c(nc3c(c2=O)C(C)(CC)Cc2ccccc2-3)S1` (configuration not stated), the activation is -35.4% (inactive).
As for `COc1cc(-c2nc(-c3ccncc3)no2)cc(OC)c1OC`, the activation is -7% (inactive).
For the compound `CCOC(=O)N1CCN(C(=O)C2CCN(c3ncnc4c3sc3cccc(F)c34)CC2)CC1`, the activation is 96.6% (active). The activation under setting [1] was 78.6%.
In the case of `O=C(c1cc(-c2ccc(O)cc2)on1)N1CCCc2ccccc21`, the activation is 15.4% (inactive).
Consider `O=c1c2ccccc2oc2nc3n(c(=O)c12)CCCS3`, for which the activation is -24.6% (inactive).
As to `CSCCC(NC(=O)c1ccc(=O)n(C)n1)c1nc2ccccc2[nH]1` (configuration not stated), the activation was -17.6% (inactive).
As for `Cc1cc(Cl)ccc1N1C(=O)CC(SCCC(=O)O)C1=O` (configuration not stated), the activation is 15% (inactive).
For the compound `CC(C)OCCCNc1ncnc2c1[nH]c1ccc(F)cc12`, the activation was 91.1% (active). Also, the activation under setting [1] turned out to be 110%.
In the case of `COc1cccc(N(CC(=O)Nc2cccc(F)c2)S(C)(=O)=O)c1`, the activation was 13.1% (inactive).
As for `O=C(NC1CCN(Cc2ccccc2)CC1)c1ccccc1F`, the activation is -25.4% (inactive).
As for `O=C(O)CN(Cc1ccco1)S(=O)(=O)c1ccccc1`, the activation is -18.7% (inactive).
Consider `NC(=O)c1ccsc1NC(=O)c1ccco1`, for which the activation is 1% (inactive).
On to `O=C(c1cc(-c2ccccc2O)on1)N1CCCC1`, for which the activation was -19% (inactive).
As to `CC1CN(Cc2nc3c(c(=O)n(C)c(=O)n3C)n2Cc2cccc(Cl)c2)CC(C)O1` (configuration not stated), the activation is -22.8% (inactive).
For `O=C(Nc1c(-c2ccccc2)nc2c(Br)cc(Br)cn12)c1ccco1`, the activation is 17.7% (inactive).
Take `COc1ccc(CSc2nc(N3CCOCC3)c3c(c2C#N)CC(C)(C)OC3)cc1`: the activation is -11.9% (inactive).
On to `Cn1c(=NC(=O)C2CC2)sc2cc(F)cc(F)c21`, for which the activation is 0.7% (inactive).
On the same count and under the same terms, the result for `Cn1cc(S(=O)(=O)N2CCC(Cc3ccccc3)CC2)c(=O)n(C)c1=O` reads -8.3% (inactive); that for `COc1ccc(OC)c(C(=O)c2coc3ccc(OC)cc23)c1`, 7.5% (inactive); that for `COC(=O)c1c(NC(=O)CCN2CCOCC2)sc2c1CCCC2`, -4.7% (inactive).
Consider `Cn1c(=O)[nH]c(=O)c2c1nc(CN1CCN(c3ccccc3F)CC1)n2CCc1ccccc1`, for which the activation was -6.4% (inactive).
For the compound `CC1CSc2nnc(CCc3ccccc3)n21` (configuration not stated), the activation was -14.3% (inactive).
Consider `CSc1nnc(CNC(=O)c2ccccc2)n1-c1ccc(F)cc1`, for which the activation was -11.1% (inactive).
Still for that read-out and setting: the result for `CS(=O)(=O)N(Cc1nc2sc3c(c2c(=O)[nH]1)CCCC3)C1CCCCC1` reads -3.8% (inactive); that for `CC1(C)CC(=O)C2=C(C1)NCN(CCCN1CCOCC1)C2`, -12.5% (inactive); that for `CCOC(=O)CSC1=C(C#N)C(c2ccco2)C(C(=O)OCc2ccccc2)=C(C)N1` (configuration not stated), 11.9% (inactive).
For `C#CCN1CC(C)/C(=N/O)CC1C` (configuration not stated), the activation is -13.4% (inactive).
With `COc1ccc(-c2ccc(-c3noc(-c4ccncc4)n3)c(OC)n2)cc1`, the activation is -6.8% (inactive).
Same read-out and setting: next, `CCOc1ccc(NC(=O)CSc2nc3c(c(=O)n2-c2ccccc2OC)SCC3)cc1`: -5.9% (inactive).

Source of the values: PubChem BioAssay AID449 (The Scripps Research Institute Molecular Screening Center, 2006).
